Source: PubChem
Marburg entry inh = blocks Marburg virus binding to or entry into cells | Marburg virus pseudotyped entry inhibition, cell reporter | hit rate 1.8% among 300,000 | AID 540276 | Potency, µM (series often up to 37.8 µM), for the others: top-dose activity change, negative = inhibition, hits mostly inhibitors; calls by dose curve; tested in HEK293 cells; also: potency is read from the fitted curve at half-maximal effect
Vaccinia mCherry = vaccinia inhibition (mCherry reporter) | Vaccinia virus mCherry reporter infection, fluorescence | Potency, µM (titrated, usually from 36.5 µM), without a hit: at the highest dose activity change, negative = inhibition, usual class: inhibitors | hit rate 0.63% among 310,000 | AID 720579; calls by dose curve; tested in A549 cells; also: potency is read from the fitted curve at half-maximal effect; nearly all actives have a fitted effect of over 35% in size
HCMV inh = inhibitors of human cytomegalovirus; HFF cells, HCMV-luciferase reporter, 72 h; hits give low values; hit rate 4.5% among 410,000; AID 1259415; activity change, negative = inhibition, % at 57.5 µM; in the data active = activity change below about -60%; inconclusive = no clear call, values can overlap the other calls; inactive = above about -39%
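After 16 h attachment at 37C, HFF cells received test compound and HCMV-luciferase (1 PFU/cell); reporter luminescence read 72 h later, data normalized against buffer-only and known inhibitor Salinomycin.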
HCV inhibitor = inhibitors of hepatitis C virus infection | hit rate 3.4% among 340,000 | Huh7.5.1 HCVcc-Cre infection, luciferase reporter, 44 h | Potency, µM (highest dose often 41.8 µM), for the others: at the top dose activity change, negative = inhibition, hits mostly inhibitors; active = well fitted inhibition curve with a large enough effect; inconclusive = small, poorly fitted or top-dose-only effect, or another doubt; inactive = no such curve, though single readings can be large or run the other way; also: potency is read from the fitted curve at half-maximal effect
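After 44 h co-culture of compound, cells and HCVcc-Cre (~0.5 moi), substrate is added for 15 min at room temperature and luciferase measured over 15 sec. Cells were seeded at 1,000/well and pre-cultured 4 h.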
Lassa entry inh = inhibitors of Lassa virus binding or cell entry; Lassa virus pseudotype entry inhibition, cell reporter; Potency, µM (titrated, usually from 37.9 µM), inactives show at the highest dose activity change, negative = inhibition, usual class: inhibitors; hit rate 1.2% among 300,000; AID 540256; calls by dose curve; tested in HEK293 cells; also: potency is read from the fitted curve at half-maximal effect; nearly all actives have a fitted effect of over 50% in size
Vaccinia Venus = vaccinia inhibition (Venus reporter); AID 720580; Vaccinia virus Venus reporter expression, fluorescence; hit rate 0.46% among 330,000; Potency, µM (series often up to 36.5 µM), for the others: top-dose activity change, negative = inhibition, actives largely listed as inhibitors; calls by dose curve; tested in A549 cells; also: potency is read from the fitted curve at half-maximal effect; nearly all actives have a fitted effect of over 30% in size
Numbers without * were called inactive; [ ] = remark or other dose. A selection: hits, their analogues and other compounds. The true share with any hit is near 7.8%. % is scaled to controls: 0 for no effect and ±100 for the full control effect.

What do the screens show for `O=C(OCc1cccc(Cl)c1)c1cc([N+](=O)[O-])ccc1N1CCOCC1`?
Marburg entry inh: inconclusive; Vaccinia mCherry: inconclusive; HCMV inh: 0; HCV inhibitor: 10µM*; Lassa entry inh: inconclusive; Vaccinia Venus: inconclusive

How did C/C(=N\Nc1ncnc2sc(C)c(C)c12)c1ccccn1 do in these assays?
Marburg entry inh: 3.2µM*; Vaccinia mCherry: 5µM*; HCMV inh: -102*; HCV inhibitor: inconclusive; Lassa entry inh: inconclusive; Vaccinia Venus: -21%

What do the screens show for `CCCN(CCC)S(=O)(=O)c1ccc(C(=O)Nc2nc3c(s2)CCc2ccccc2-3)cc1`?
Marburg entry inh: inconclusive; Vaccinia mCherry: -16%; HCMV inh: -72*; HCV inhibitor: 23%; Lassa entry inh: inconclusive; Vaccinia Venus: 1%

What do the screens show for `CC(Sc1ncnc2sccc12)C(=O)Nc1ccc(S(N)(=O)=O)cc1` (stereo not given)?
Marburg entry inh: inconclusive; Vaccinia mCherry: 11µM*; HCMV inh: 31; HCV inhibitor: -23%; Lassa entry inh: 0%[46.1 µM]; Vaccinia Venus: inconclusive

Results for O=C(O)CCCCNCc1ccccc1 ?
Marburg entry inh: 14%; Vaccinia mCherry: inactive; HCMV inh: -12; HCV inhibitor: 2%; Lassa entry inh: 14%; Vaccinia Venus: -10%

What do the screens show for `COc1cc(OC)c(NC(=O)Cc2c(C(=O)O)c(C)cn2C)cc1Cl`?
Vaccinia mCherry: -10%; HCMV inh: 1; Lassa entry inh: 10%[46.1 µM]; Vaccinia Venus: -13%

What do the screens show for `Cc1cccc(C(=O)N2CCc3cc(CNS(=O)(=O)c4ccc(Cl)s4)ccc32)c1`?
Vaccinia mCherry: -12%; HCMV inh: -4; Lassa entry inh: -27%[46.1 µM]; Vaccinia Venus: -11%

Results for FC(F)(F)c1ccccc1CN1CCN(C2CCCCCC2)CC1 ?
Marburg entry inh: 8.2µM*; HCMV inh: inconclusive; HCV inhibitor: -11%; Lassa entry inh: inconclusive

How did CCOc1ccc(NC(=O)c2ccncc2)cc1 do in these assays?
Marburg entry inh: -13%; Vaccinia mCherry: -12%; HCMV inh: 13; HCV inhibitor: 14%; Lassa entry inh: 30%; Vaccinia Venus: -9%

What do the screens show for `Cc1[nH]c2ccccc2c1C(=O)CSC(=S)N(C)C`?
Marburg entry inh: 2%; Vaccinia mCherry: inactive; HCMV inh: -34; HCV inhibitor: 5%; Lassa entry inh: 3%; Vaccinia Venus: -5%

What do the screens show for `Cc1cc(=O)[nH]c2nnc(SCc3ccccc3F)n12`?
Vaccinia mCherry: inactive; HCMV inh: 3; Lassa entry inh: -13%[46.1 µM]; Vaccinia Venus: -15%

What do the screens show for `C=C(c1ccccc1)[C@@H](C#N)C1CCCC1`?
HCMV inh: -15

What do the screens show for `COc1ccc(-c2nc(C)c(CCNC(=O)c3cccc(C)c3)s2)cc1OC`?
Vaccinia mCherry: 1%; HCMV inh: 54; Lassa entry inh: -27%[46.1 µM]; Vaccinia Venus: 5%

What do the screens show for `CCc1ccc(C2c3[nH]c4ccccc4c3CCN2C(=O)CNC(N)=O)cc1` (stereo not given)?
Marburg entry inh: -18%; Vaccinia mCherry: -7%; HCMV inh: 11; HCV inhibitor: 29%; Lassa entry inh: -23%; Vaccinia Venus: -7%

What do the screens show for `C/C(=N\Nc1ncc(Cl)cc1Cl)c1ccccn1`?
Marburg entry inh: 0.89µM*; Vaccinia mCherry: inconclusive; HCV inhibitor: inconclusive; Lassa entry inh: inconclusive; Vaccinia Venus: 16%

Results for O=C(NCc1nnc2n1CCN(Cc1cccc(Cl)c1)CC2)c1cccc(F)c1 ?
Vaccinia mCherry: -5%; Vaccinia Venus: 0%

Results for CCn1c(C)nc2cc(C(=O)N/N=C/c3cccc(OC)c3O)ccc21 ?
Marburg entry inh: inconclusive; Vaccinia mCherry: 10µM*; HCMV inh: -15; HCV inhibitor: inconclusive; Lassa entry inh: inconclusive; Vaccinia Venus: inconclusive

Results for COc1ccccc1NS(=O)(=O)c1cc(NC(=O)c2cc(=O)[nH]c3ccccc23)ccc1N1CCOCC1 ?
HCMV inh: 22; HCV inhibitor: 25µM*

How did O=c1c2c([nH]c3ccc(Br)cc13)CCCC2 do in these assays?
Marburg entry inh: -25%; HCMV inh: 47; HCV inhibitor: -24%; Lassa entry inh: inconclusive; Vaccinia Venus: -9%

How did COc1ccccc1OCCN1CSC(=S)N(C)C1 do in these assays?
Marburg entry inh: inconclusive; Vaccinia mCherry: -19%; HCMV inh: -74*; HCV inhibitor: 20%; Lassa entry inh: 7%; Vaccinia Venus: -11%

Results for CCn1c2ccccc2c2cc(C3C(C#N)=C(N)Oc4n[nH]c(COC)c43)ccc21 (stereo not given) ?
Marburg entry inh: 5.2µM*; Vaccinia mCherry: -25%; HCMV inh: -32; HCV inhibitor: inconclusive; Lassa entry inh: inconclusive; Vaccinia Venus: -20%

How did COc1cc(SC)ccc1C(=O)N1CCC(Cc2ccccc2)CC1 do in these assays?
Marburg entry inh: inconclusive; Lassa entry inh: 8.2µM*

How did Nc1ncnc2c1ncn2[C@@H]1O[C@H](CNCc2ccc(OCc3ccccc3)cc2)[C@@H](O)[C@H]1O do in these assays?
Vaccinia mCherry: inactive; HCMV inh: -27; HCV inhibitor: 4µM*; Vaccinia Venus: -15%

Results for Cn1c(=O)c2c(nc(Sc3ncccn3)n2Cc2ccccc2Cl)n(C)c1=O ?
Marburg entry inh: -1%; HCMV inh: -9; HCV inhibitor: 11%; Lassa entry inh: -28%

How did COc1cccc(CN2CCCC(c3nc(C)ncc3-c3ccc(F)cc3)C2)c1OC (stereo not given) do in these assays?
Vaccinia mCherry: inactive; Vaccinia Venus: -17%

How did COCCNC(=S)N/N=C/c1c2ccccc2cc2ccccc12 do in these assays?
Marburg entry inh: inconclusive; Vaccinia mCherry: inconclusive; HCMV inh: -13; HCV inhibitor: inconclusive; Lassa entry inh: -16%; Vaccinia Venus: -19%

Results for O=C(Nc1ccc(F)cc1)Nc1ccc(N2CCCC2)c(S(=O)(=O)Nc2ccccc2Cl)c1 ?
Marburg entry inh: 7.9µM*; Vaccinia mCherry: 11µM*; HCMV inh: -100*; HCV inhibitor: 6.3µM*; Lassa entry inh: 7.3µM*; Vaccinia Venus: 11µM*

How did COc1ccc(CCNC(=O)c2cc3c(=O)n4cccc(C)c4nc3n(CCCN3CCOCC3)c2=N)cc1 do in these assays?
HCMV inh: -95*; HCV inhibitor: inconclusive

How did Cc1cccc([N+](=O)[O-])c1NC(=O)CN(Cc1ccccc1)Cc1ccccc1 do in these assays?
Marburg entry inh: inconclusive; Vaccinia mCherry: inactive; HCMV inh: -61*; HCV inhibitor: inconclusive; Lassa entry inh: inconclusive; Vaccinia Venus: -20%

Results for Cc1cccc(C(=O)N2CCC(=O)N([C@H](COCc3ccccc3)Cc3ccccc3)CC2)c1 ?
Vaccinia mCherry: 15%; HCMV inh: -5; Vaccinia Venus: -7%
